Screening results deposited in PubChem BioAssay by Johns Hopkins Ion Channel Center.
The list is not random: actives were taken first. Their share in the collection is about 1.6%.
KCNQ2 pot = potentiators of rat KCNQ2 potassium channel; O88943; CHO-K1 KCNQ2, FluxOR thallium flux fluorescence; active compounds read high; B-score at 10 µM; 310,000 tested, 0.54% active;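 active means fluorescence ratio B-score at least 3 SD of library B-scores, with initial fluorescence B-score within 3 of them, cut at about 5.3 in these data; same plate scores as AID 2156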;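 further: B-score of peak minus minimum over baseline fluorescence ratio after K+ and Tl+ stimulus; positive B-score means potentiation of KCNQ2 with more thallium influx and brighter signal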
KCNQ2 block = KCNQ2 (rat) channel inhibition; CHO-K1 KCNQ2, FluxOR thallium flux, 20 min; active compounds read low; B-score at 10 µM; 310,000 tested, 1.1% active;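 active means fluorescence ratio B-score at most minus 3 library SDs, with starting brightness B-score within 2 library SDs, cut at about -5.5 in these data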
Of the large screens only hits and unclear results are named; the others gave an inactive call.

O=c1cc(-c2cccs2)oc2ccc(Cl)cc12	none
CCCc1nc(SCC(=O)N2CCC(Cc3ccccc3)CC2)c2c(=O)n(C)c(=O)n(C)c2n1	KCNQ2 pot 23
COc1ccc(-c2cc3nc4c(c(N5CCC6(CC5)OCCO6)n3n2)CCC4)cc1	none (no result: KCNQ2 pot)
CCCCN(Cc1ccco1)C(=O)C1CCCN(c2ncnc3c2nc2n3CCCCC2)C1 (configuration not stated)	none (no result: KCNQ2 pot)
CC(C)(C)Cc1nnc(NC(=O)CSc2ccccc2)s1	none (no result: KCNQ2 pot)
CCc1cc(SC#N)cc(C)c1N	none (no result: KCNQ2 pot)
COC(=O)c1ccc(C(=O)OC)c(NC(=O)CCc2ccc(C)o2)c1	none
CCOc1cc(C)cc2oc(=O)cc(-c3ccccc3)c12	none (no result: KCNQ2 pot)
Cc1[nH]c2ccc(C(=O)N3CCN(c4cccc(Cl)c4)CC3)cc2c1C	KCNQ2 block -6.19
O=C(NCC(=O)N1CC=C(c2ccccc2)CC1)c1ccco1	none (no result: KCNQ2 pot)
CS(=O)(=O)c1ccccc1C(=O)N(CCC1=CCCCC1)c1c(N)n(Cc2ccccc2)c(=O)[nH]c1=O	none (no result: KCNQ2 pot)
Cc1ccc(S(=O)(=O)N2CCC(=O)N(C(COCc3ccc(Cl)cc3Cl)Cc3ccccc3)CC2)cc1 (configuration not stated)	KCNQ2 block -6
Cc1nc(C(=O)Nc2cc(Cl)ccc2Cl)nn1-c1cc(OC(C)C)c(Cl)cc1Cl	KCNQ2 block -6.4
Cc1ccc(C(=O)N2c3ccccc3N(Cc3ccccc3)C(=O)C2(C)C)cc1	KCNQ2 block -5.57
COc1ccc(CC(=S)NCCc2ccccc2)cc1	KCNQ2 block -6
CCOc1ccc2[nH]c(=O)c(C(c3nnnn3Cc3ccco3)N3CCC(C)CC3)cc2c1 (configuration not stated)	none
COc1ccc(N(C(=O)c2snc(C(N)=O)c2N)C(C(=O)NC2CCCC2)c2cccs2)c(OC)c1 (configuration not stated)	KCNQ2 block -8
COC(=O)Cc1ccc(N(Cc2ccccc2F)S(=O)(=O)c2ccc(Cl)cc2)cc1	KCNQ2 block -8.2
COc1ccc(S(=O)(=O)NCc2csc(-c3cccnc3)n2)cc1	none
COc1ccc(Nc2nc3ccccc3nc2-n2nc(C)cc2C)cc1	none (no result: KCNQ2 pot)
COC(C[C@@H]1O[C@H]1[C@H](O)[C@@H](C)OCc1ccccc1)OC	none
COc1ccccc1C(=O)Nc1cccc2c1CCCC2	none
Cc1ncc([N+](=O)[O-])n1CC(=O)Nc1cc(Cl)ccc1Cl	none
CN1CCN(CCCNCc2cn(CCC#N)c3ccccc23)CC1	none (no result: KCNQ2 pot)
Cc1ccccc1Nc1nc(N)nc(CSCC(=O)Nc2cccc(Br)c2)n1	KCNQ2 pot 27.2
O=C(O)CC1(O)C(=O)N(Cc2ccccc2)c2ccccc21 (configuration not stated)	none
CC1(C)C2CCC1(C)C(OC(=O)CC(=O)O)C2 (configuration not stated)	KCNQ2 block -8.22
Cc1cc(C)c(S(=O)(=O)/N=C2\C=C(NS(=O)(=O)c3ccccc3)C(=O)c3ccccc32)c(C)c1	KCNQ2 block -5.7
COc1ccc(/C=N/NC(=O)c2cc3c(ccc4ccccc43)o2)cc1OC	none
O=C(CCN1CCc2ccccc2C(c2ccccc2)C1)c1ccc2c(c1)OCCO2 (configuration not stated)	none (no result: KCNQ2 pot)
CC(C)(C)OC(=O)NC(CCCCNC=O)C(=O)O (configuration not stated)	KCNQ2 block -6.64
COc1ccc(NC(=O)c2cc(-c3ccc(OC)c(OC)c3)nc3ccccc23)c(OC)c1	KCNQ2 block -5.87
CC(C)[C@H](NC(=O)[C@@H]1CSC2c3ccccc3C(=O)N21)C(=O)N1CCCCC1 (some centres not stated)	none (no result: KCNQ2 pot)
O=c1cc(C(F)(F)F)nc(SCc2cccnc2)[nH]1	none (no result: KCNQ2 pot)
CCC(=O)NCC(c1cccs1)N1CCOCC1 (configuration not stated)	none
O=C(CN(Cc1ccc(Cl)cc1)C(=O)c1csnn1)NCc1ccccc1	none (no result: KCNQ2 pot)
O=C(O)CC1(CC(=O)Nc2ccc(Br)cc2)CCCCC1	KCNQ2 block -7.6
CN(C)C(=O)c1c2c(nc3ccccc13)-c1ccccc1CC2	KCNQ2 block -6.1
Cc1cccc(OC(=O)Cn2c(C(F)(F)F)nc3ccccc32)c1	none
CN(CC(=O)Nc1ccc(F)cc1)C(=O)COC(=O)c1ccc(-c2ccccc2)cc1	none
COc1cc(Nc2cccc[n+]2C)cc(OC)c1OC	none
C=CCSc1nnc(NC(=O)CN2C(=O)NC3(CCCC3)C2=O)s1	none (no result: KCNQ2 pot)
COc1cccc(-c2nc(NCC3CCCO3)c3ccccc3n2)c1O (configuration not stated)	none (no result: KCNQ2 pot)
CCOc1ccc(C(=O)Nc2cc(C)on2)cc1OCC	none
Fc1cccc(-c2cc3nc(-c4ccccc4)cc(N4CCC5(CC4)OCCO5)n3n2)c1	none (no result: KCNQ2 pot)
CCOC(=O)c1c(NC(=O)c2ccco2)sc2c1CCCC2	none
Cc1ccc(S(=O)(=O)N2CCc3ccccc3C2)cc1C	none (no result: KCNQ2 pot)
CC(=O)N1CCOc2ccc(S(=O)(=O)NCc3ccccc3Cl)cc21	none (no result: KCNQ2 pot)
C/C(=N\NC(=O)c1cccc2ccccc12)c1ccccn1	none (no result: KCNQ2 pot)
CCOC(=O)c1nnn(CC(=O)N2N=C(c3ccccc3)CC2c2ccccc2)c1C(=O)OCC (configuration not stated)	none
COc1ccc(NC(=O)C(Sc2nnc(-c3ccncc3)n2-c2ccccc2C)c2ccccc2)cc1Cl (configuration not stated)	KCNQ2 block -5.5
Cc1cccc(NC(=O)C2Cc3ccccc3CN2C(=O)OCc2ccccc2)c1C (configuration not stated)	none (no result: KCNQ2 pot)
CC(=O)Nc1cccc(NC(=O)CSc2ncc(-c3ccc(Cl)cc3)n2Cc2ccco2)c1	KCNQ2 block -6.64
Cn1c2ccccc2c2cc(/C=N/NC(=O)c3cc(O)ccc3O)ccc21	KCNQ2 block -7.17
CC12CCC(C/C1=N\N=C1\NC(=O)/C(=C\c3ccc(Cl)cc3)S1)C2(C)C (configuration not stated)	KCNQ2 pot 13
CC1CCCN(C(=O)C(Cc2ccccc2)n2cccc2)C1 (configuration not stated)	KCNQ2 block -6.5
Cc1ccc(CNS(=O)(=O)c2cc3c(cc2C)NC(=O)CO3)cc1	none
Cc1cccc(-c2nc(CS(=O)CC(=O)N3CCc4ccccc4C3)c(C)o2)c1 (configuration not stated)	KCNQ2 block -7.8
C[C@H](NC(=O)c1ccccc1Cl)C(=O)NCCc1ccc(S(N)(=O)=O)cc1	none (no result: KCNQ2 pot)
O=C(Nc1ncccn1)c1cc([N+](=O)[O-])cc([N+](=O)[O-])c1	none
CCOc1ccc(C2C(C(=O)OC)=CN(C(C)c3ccccc3)C=C2C(=O)OC)cc1 (configuration not stated)	KCNQ2 block -7.4
Cc1ccc(C(c2ccc(C)o2)c2cccc([N+](=O)[O-])c2O)o1	none (no result: KCNQ2 pot)
COc1ccc(C(=O)CCS(=O)(=O)c2ccc(C)cc2)cc1	KCNQ2 block -6.4
O=C(CN(C(=O)CCC(=O)Nc1nccs1)c1ccccc1F)NCc1ccccc1	none (no result: KCNQ2 pot)
O=C(CNC1CCCCCC1)c1cccs1	none (no result: KCNQ2 pot)
COc1ccc(Nc2nc(-c3ccncc3)nc3ccccc23)cc1	none
COc1ccccc1N1CCN(C(=O)c2cc3cc(C)ccc3[nH]2)CC1	none
CC1=CC(C)(C)N(C(=O)c2ccccc2)c2ccc(C)cc21	none (no result: KCNQ2 pot)
O=C(Cc1csc(NC(=O)c2ccc(F)cc2)n1)NO	KCNQ2 block -5.7
Cc1cc(C)cc(N(C(=O)CNS(=O)(=O)c2ccccc2)C(C(=O)NCc2ccccc2)c2ccc(C)o2)c1 (configuration not stated)	none (no result: KCNQ2 pot)
Cc1ccc(N(C)S(=O)(=O)c2ccc(-c3cnc(C4CC4)o3)cc2)cc1	KCNQ2 block -9.51
COc1ccc(C(=O)Nc2ncccc2C)cc1S(=O)(=O)N1CCOCC1	none
CC(NS(=O)(=O)c1ccc(Br)cc1)C(c1cccs1)N1CCOCC1 (configuration not stated)	none (no result: KCNQ2 pot)
Cc1cccc(NC(=O)c2cc(-c3ccc(C)s3)nc3ccccc23)n1	KCNQ2 block -7.5
CCCCNS(=O)(=O)c1ccc2nc(-c3cccnc3)cc(C(=O)NCC(OC)OC)c2c1	none (no result: KCNQ2 pot)
